# Sampled rows, rich in hits. Any-hit rate of the full collection: about 6.8%.
# A340 absorber = absorbance at 340 nm | AID 708 | fold change at 10 µM | 65,000 tested, under 10 active | compound absorbance at 340 nm, fold over control;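 active means at 10 µM dose, initial 340 nm absorbance at least 2 fold that of control wells; inactive means change under 2 fold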;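 further: initial absorbance extrapolated from kinetic A340 decline of NADH oxidation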
# DPM-DC inhibit = inhibitors of Streptococcus pneumoniae diphosphomevalonate decarboxylase; purified DPM-DC, PK/LDH coupled NADH fluorescence; calls only at 10 µM; 65,000 compounds, 0.49% hits; AID 556;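 active means the 320 compounds with the highest percent inhibition in the single-dose primary screen, excluding strongly autofluorescent ones, cut at about 32% in these data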;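 further: kinetic rate of NADH fluorescence loss reporting ADP formed by the decarboxylase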
# PMK inhibit = S. pneumoniae PMK inhibition; purified PMK, PK/LDH-coupled NADH absorbance 340 nm; 65,000 compounds, 0.49% hits; inhibition, % at 10 µM; AID 539;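 active means top-ranked compounds by inhibition in the single 10 µM screen, taking a fixed number of the strongest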;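 further: 0% = full reaction with DMSO carrier and 100% = background rate without enzyme reaction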
# NADH enzymes = inhibitors of enzymes used to reach an NAD/NADH endpoint; IC50, µM (doses to about 10 µM), for the others: at the highest dose inhibition; coupled PK/LDH NADH assays, four targets; AID 774; 65,000 compounds, 0.02% hits;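 active means single-dose screening hits from any of four coupled enzyme assays that gave an IC50 when retested across doses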;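 further: the DPM-DC format reads NADH fluorescence rather than 340 nm absorbance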
# MK inhibit = inhibitors of Streptococcus pneumoniae mevalonate kinase; 65,000 compounds, 0.48% hits; purified MK, PK/LDH-coupled NADH absorbance 340 nm; inhibition, % at 10 µM;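 active means ranked among the strongest by inhibition in the single 10 µM screen, a fixed top-ranked set picked for dose follow-up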
# Autofluor 339 = intrinsic fluorescence of library compounds, ex339/em460 – biochemical, MLSMR library, data from DPM-DC assay, artefact control, profiling panel | compound autofluorescence, ex339/em460 nm, NADH buffer; stronger effect = higher value; 1 = no-compound wells, NADH background | fluorescence fold increase at 10 µM | 65,000 compounds, 5.5% hits;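 active means at 10 µM, mean starting fluorescence two-fold or more over control wells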;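 further: signal is the first read of a kinetic run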
# Starred values were filed as active, the others as inactive; i = inactive; nt = not tested or not shown; + = active, no number.
SMILES,A340 absorber,DPM-DC inhibit,PMK inhibit,NADH enzymes,MK inhibit,Autofluor 339
O=C(Nc1cccc(-c2cnc3ccccc3n2)c1)c1ccco1,1.1,i,0,2%,0,1.1
COc1ccc(-c2cc(C(F)F)n3ncc(C(=O)N4CCN5CCCC5C4)c3n2)cc1 (configuration not stated),1.1,nt,5,9%,13,3.6*
CCOC(=O)N1CC=C2C(C#N)=C(N)C(C#N)(C#N)[C@H](c3ccsc3)[C@H]2C1,1,i,19,12%,13,1.7
CN(Cc1nc(-c2ccccn2)no1)S(=O)(=O)c1ccc(Cl)cc1,1,i,7,6%,11,1.1
N#Cc1nc(-c2ccccc2)oc1NCCN1CCCCC1,1.1,nt,9,12%,14,3.8*
Cc1cccn2c(=O)c3cc(C(=O)NCc4ccccc4)c(=N)n(CCCN4CCOCC4)c3nc12,1,nt,11,6%,0,5.2*
CC(Oc1ccc(Cl)cc1Cl)C(=O)Nc1ccc2oc(-c3ccncc3)nc2c1 (configuration not stated),1,nt,5,9%,12,3.8*
O=C(CSc1cccc2cccnc12)N1CCCC1,1,nt,4,3%,1,3.9*
O=C(Nc1cccc2ccccc12)c1cnccn1,1,i,25*,3%,9,1
CC1=C(C(=O)OC(C)C)C(C)NC(=O)N1 (configuration not stated),1,i,9,6%,10,1.1
CN1CCN(Cc2c(O)c(Cl)cc3c(-c4ccccc4)cc(=O)oc23)CC1,1.1,i,0,6%,10,1.6
Cc1cccc(CNC(=O)c2ccccc2N)c1,1.1,nt,4,5%,6,3.6*
CCCc1nnc(NC(=O)CCC(=O)Nc2ccc(F)cc2)s1,0.99,i,13,8%,12,1.1
COCCCNc1oc(-c2ccccc2OC)nc1C#N,1.1,nt,14,14%,13,3.9*
CCOC(=O)c1cccc(NC(=O)CN2C(=O)C3C4C=CC(C4)C3C2=O)c1 (configuration not stated),0.98,i,10,5%,6,1.1
C=CCn1c(=N)c(C(=O)OC)cc2c(=O)n3cccc(C)c3nc21,1,nt,20,11%,2,3.8*
Cc1ccc(-c2nc3cc(NC(=O)C(C)C)ccc3o2)cc1C,1,nt,12,3%,4,3*
CCOC(=O)CCCc1sc(N)nc1-c1[nH]c(=O)[nH]c1C,1,i,9,6%,8,1.2
CN(C)C(=O)c1c(-c2ccccc2)oc2ccc(O)cc12,1.1,nt,0,3%,5,2.2*
Cc1ccc(CC2CC(=O)N(c3ccc(Cl)cn3)C2=O)cc1 (configuration not stated),1,i,10,6%,9,1.1
COc1ccc2cc3cc(C(=O)Nc4ccc5c(c4)OCO5)oc3nc2c1,1.1,i,21,7%,0,1.3
CCc1cc2c(-c3ccccc3)cc(=O)oc2c(CN2CCOCC2)c1O,1.1,i,4,6%,14,2.5*
O=C(O)C(CC(=O)N1CCOCC1)NCc1ccccc1 (configuration not stated),1.1,i,6,8%,15,1.1
COc1cc(CNCc2ccc(OC)c(OC)c2OC)cc(OC)c1,1.1,i,0,17%,51*,1.1
CC(C)CNC(=O)c1cc(-c2ccco2)on1,1,i,4,3%,6,1.1
SMILES,A340 absorber,DPM-DC inhibit,PMK inhibit,NADH enzymes,MK inhibit,Autofluor 339
Cc1c(O)c(CN2CCCCC2)cc2c3c(c(=O)oc12)CCC3,1,nt,5,2%,0,2.5*
CCOCCCNC(=O)C(c1ccc(C)cc1)N(Cc1ccc2c(c1)OCO2)C(=O)c1cnccn1 (configuration not stated),1,i,0,3%,2,1
CN(Cc1ccccc1)S(=O)(=O)c1ccc(C(=O)Nc2nnc(C3CC3)o2)cc1,1,i,10,4%,3,1.1
CCOC(=O)c1sc(NCCNc2nc(C)c(C(=O)OCC)s2)nc1C,1.1,i,2,1%,2,1.1
CCCCn1c(SCC(=O)Nc2cc(C)on2)nc2ccccc2c1=O,1,i,11,4%,0,1.3
Cc1cc(C)n(-c2nc3c(c(=O)n(Cc4ccc(Cl)c(Cl)c4)c(=O)n3C)n2C)n1,0.99,i,6,1%,0,1.1
